Hits are enriched below; roughly 21% of the tested compounds scored in any of these assays.
ELG1 repair inh = inhibitors of ELG1-dependent DNA repair in HEK293T cells; HEK293T ELG1-luciferase reporter, luminescence, 16 h; DNA damage induced by 5-fluorouridine; Potency, µM (top dose mostly 46.1 µM), for inactives: at the top dose activity change, negative = inhibition, hits mostly inhibitors; 330,000 compounds, 2.3% hits; AID 504467; note: potency is the fitted concentration of half-maximal effect; nearly all actives have a fitted effect of over 55% in size
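HEK293T cells expressing luciferase-tagged ELG1 (2,000/well) received 5-Fluorouridine plus compound or DMSO for 16 hr at 37 °C. Luciferase was read by ONE-Glo luminescence after 30 min at room temperature.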
RORgamma inh = blocks mouse ROR gamma transcriptional activity; Drosophila S2 Gal4-RORgamma UAS-luciferase reporter, 20 h; Potency, µM (titrated, usually from 53.6 µM), for the others: at the highest dose activity change, negative = inhibition, usual class: inhibitors; 310,000 compounds, 5.4% hits; AID 2551; note: potency is the fitted concentration of half-maximal effect; nearly all actives have a fitted effect of over 60% in size
Target sequence (P51450 whole entry, looked up, the tested form may be a part): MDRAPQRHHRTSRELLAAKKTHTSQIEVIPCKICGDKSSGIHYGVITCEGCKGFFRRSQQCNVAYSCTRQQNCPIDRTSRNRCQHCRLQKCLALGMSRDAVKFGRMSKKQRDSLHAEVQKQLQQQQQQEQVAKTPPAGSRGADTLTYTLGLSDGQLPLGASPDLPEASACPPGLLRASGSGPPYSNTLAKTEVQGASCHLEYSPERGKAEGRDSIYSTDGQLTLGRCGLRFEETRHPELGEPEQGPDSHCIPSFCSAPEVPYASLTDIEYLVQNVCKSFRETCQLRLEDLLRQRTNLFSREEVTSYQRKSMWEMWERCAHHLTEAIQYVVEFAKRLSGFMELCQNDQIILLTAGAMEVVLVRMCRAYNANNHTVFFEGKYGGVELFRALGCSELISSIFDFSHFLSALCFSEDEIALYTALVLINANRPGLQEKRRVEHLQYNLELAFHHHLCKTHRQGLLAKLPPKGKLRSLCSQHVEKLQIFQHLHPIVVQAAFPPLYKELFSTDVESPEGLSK
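Luminescence from a UAS-regulated Photinus luciferase reporter in stably transfected Drosophila Schneider cells is measured; decreased signal marks ROR gamma inhibition. Fusion expression is induced by 700 uM copper sulfate for 20 hr.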
DT40 TDP1 no CPT = qHTS for Inhibitors of human tyrosyl-DNA phosphodiesterase 1 (TDP1): qHTS in cells in absence of CPT; DT40 Tdp1-/- hTDP1 cells, no CPT, ATP luminescence, 48 h; Potency, µM (doses to about 46.2 µM), inactives show top-dose activity change, negative = growth inhibition, actives largely listed as inhibitors; 420,000 compounds, 15% hits; AID 686978, 2013; note: potency is the fitted concentration of half-maximal effect; nearly all actives have a fitted effect of over 55% in size
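A cellular qHTS used chicken DT40 cells lacking endogenous Tdp1 but carrying stably transfected human TDP1. Compounds were applied without camptothecin, and cell growth kinetics were judged by ATP-dependent luminescence after ≥48 hr.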
Gal4-VP16 FLuc = Gal4-VP16 reporter inhibition counter-screen; Drosophila S2 Gal4-VP16 UAS-luciferase, luminescence, 20 h; Potency, µM (highest dose often 53.6 µM), for the others: at the top dose activity, negative = inhibition, usual class: inhibitors; 310,000 compounds, 3.5% hits; AID 2546;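 note: Gal4-VP16 expression switched on by copper sulfate through the metallothionein promoter; potency is the fitted concentration of half-maximal effect; nearly all actives have a fitted effect of over 50% in size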
DT40 TDP1 CPT = growth inhibition of DT40 Tdp1-/-;hTDP1 cells with camptothecin (screen for TDP1 inhibitors) | Potency, µM (series often up to 46.2 µM), inactives show at the top dose activity change, negative = growth inhibition, actives largely listed as inhibitors | 420,000 compounds, 12% hits | chicken DT40 Tdp1-/-;hTDP1 cells + 20 nM CPT, ATP luminescence, 48 h | AID 686979; note: potency is the fitted concentration of half-maximal effect; nearly all actives have a fitted effect of over 55% in size
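Cell growth measured by CellTiter-Glo luminescence after a minimum 48 h, 37 C compound exposure with 20 nM CPT in Tdp1-knockout DT40 cells stably expressing hTDP1, seeded 400/well; qHTS titration format.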
IL1B secr inh = inhibitors of inflammasome signaling (IL-1 beta secretion). THP-1 LPS/ATP IL-1B secretion, AlphaLISA, 16 h; active compounds read low. activity change, % at 57.5 µM. 360,000 compounds, 4.7% hits. AID 743279; in the data active = activity change below about -50%; inconclusive = mostly about -30% to -49%
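Secreted IL-1B measured by AlphaLISA bead assay after 16 h compound exposure of THP-1 cells; compounds (final up to 57.5 uM) added 1 h before LPS (250 ng/mL) and ATP (1.25 mM) stimulation; lower signal means less secretion.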
Numbers without * were called inactive; i = inactive; ? = inconclusive; . = not tested or not shown; [ ] = dose if it differs, or a comment. Unless noted, calls come from the whole dose curve; as a rule, active = well fitted curve in the direction sought with a large enough effect; inconclusive = small, poorly fitted or top-dose-only effect, or another doubt; inactive = no such curve, though single readings can be large; an effect the other way counts as inactive or inconclusive. % is set by controls: 0 for no effect and ±100 for the full control effect.

SMILES	ELG1 repair inh	RORgamma inh	DT40 TDP1 no CPT	Gal4-VP16 FLuc	DT40 TDP1 CPT	IL1B secr inh
Cc1ccccc1OCCC(=O)Nc1ccc(S(=O)(=O)N(C)C2CCN(C)CC2)cc1	?	.	?	.	?	-61*
Cc1ccc(NS(=O)(=O)c2ccc(N3CCN(c4ccc(O)cc4)CC3)c([N+](=O)[O-])c2)c(C)c1	-21%	?	16µM*	?	?	?
Cc1ccc(NC(=S)NNC(=S)NCc2ccccc2)cc1	8%	-24%	-15%	-10%	0%	38
CC(C)N(CC(=O)Nc1ccc(Cl)cc1C(F)(F)F)C(=O)CCl	?	?	6.5µM*	-14%	21µM*	-115*
CCN(CC)c1ncnc2c1ncn2[C@H]1CN(Cc2ccc(F)cc2)C[C@@H](CO)O1	.	.	-23%	.	?	-6
COc1ccc(CCNC(=O)CCc2c(C)nc3c(c(C)nn3-c3ccccc3)c2C)c(OC)c1	.	.	16µM*	.	23µM*	.
S=C(NCc1ccccc1)NCc1ccco1	-4%	11µM*	-5%	?	-22%	-14
COc1ccc(-c2noc(CSc3nnc(Cc4ccccc4)n3-c3ccc(Cl)cc3)n2)cc1	?	-29%	?	1%	?	?
COc1cccc(NC(=O)CN(C)C(=O)c2cc(S(=O)(=O)N3CCCCCC3)ccc2OC)c1	-16%	.	-25%	.	-25%	-19
COc1ccc(N(C(C)C(=O)N2CCC(Cc3ccccc3)CC2)S(C)(=O)=O)cc1 (stereo not drawn)	?	?	8.2µM*	?	6.5µM*	-1
CCCCC(CC)CNC(=O)C1CCC(CNS(=O)(=O)c2cccc3nsnc23)CC1 (stereo not drawn)	.	.	21µM*	.	?	.
CCOC(=O)C1CCN(C(=O)c2[nH]c(C(F)(F)F)nc2-c2ccccc2)CC1	.	.	4%	.	-2%	11
O=C(O)CNC(=O)CNC(=O)CNC(=O)CSC(=O)c1ccccc1	.	.	-2%	.	-1%	.
COc1ccc(-c2nc3cnccn3c2Nc2ccc3c(c2)OCO3)cc1	5%	3%	?	?	?	105
Cc1ccc2c(c1)nnn2C1CCN(CC(=O)Nc2ccc(F)cc2)CC1	-14%	2%	21µM*	3%	?	?
COc1ccc2c(c1)O[C@@H]1c3ccc(OC)cc3OCC21 (stereo partly drawn)	.	25%	14%	-2%	4%	.
Cc1cccc(N2CCN(C(=O)c3c4c(nc5ccccc35)C(=O)N(C3CCCCC3)C4)CC2)c1C	.	.	5.8µM*	.	7.3µM*	.
Cc1cccc(NS(=O)(=O)c2ccc(C)c(C(=O)NC3CCN(Cc4ccccc4)CC3)c2)c1	.	.	?	.	?	-21
COc1cc(COc2ccc3c(C)c(Cc4ccccc4)c(=O)oc3c2C)cc(OC)c1OC	?	17%	18µM*	-4%	21µM*	38
COc1ccc(Cn2c(=O)c3ccccc3n3c(-c4cccc(OC)c4OC)nnc23)cc1	.	.	16µM*	.	?	.
COc1ccccc1CC1CC(=O)N(c2ccc([N+](=O)[O-])cc2)C1=O (stereo not drawn)	.	.	-23%	.	-4%	4

Screens: PubChem BioAssay, National Center for Advancing Translational Sciences (NCATS)
